Assay results: PubChem BioAssay (NCI)
Values joined by “and” are separate entries in the source; they are usually repeats but may differ in a detail not shown here. Equal values may be shown once. About 79,000 compounds went through this panel and 15% of them were active in at least one assay; those are over-represented in the sample as a whole. Active and inactive are the calls of the source. No stated cut-off is given here; in the data, active means growth inhibition above about 70%; inactive means the rest.

Columns and labels:
[1] = NCI Yeast Anticancer Drug Screen. Data for the rad50 strain (AID 155);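 further: 0% = growth of vehicle-only cultures of the same strain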; conditions: S. cerevisiae rad50 strain growth inhibition, hits give high values; at 50.0 µM unless noted
Outline: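 A DNA repair-deficient yeast mutant serves as the test organism; compound-induced growth inhibition is calculated against vehicle-treated cells.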

[2] = NCI Yeast Anticancer Drug Screen. Data for the mec2-1 strain (AID 157); conditions: S. cerevisiae mec2-1 strain, hits give high values; at 50.0 µM unless noted
Outline: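 Vehicle-treated cultures served as reference for growth inhibition of compound-exposed mec2-1 yeast.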

[3] = NCI Yeast Anticancer Drug Screen. Data for the sgs1 mgt1 strain (AID 161);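 further: 0% = growth of cultures given vehicle only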; conditions: S. cerevisiae sgs1 mgt1 strain, hits give high values; at 50.0 µM unless noted
Outline: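 Mutant yeast exposed to compound; growth scored against vehicle-only wells.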

[4] = NCI Yeast Anticancer Drug Screen. Data for the cln2 rad14 strain (AID 165);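 further: 0% = growth equal to vehicle treated cultures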; conditions: S. cerevisiae cln2 rad14 strain, hits give high values; at 50.0 µM unless noted
Outline: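 Each compound was tested on cln2 rad14 yeast. Inhibition of growth was calculated against vehicle-exposed controls.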

[5] = NCI Yeast Anticancer Drug Screen. Data for the bub3 strain (AID 167); conditions: S. cerevisiae bub3 mutant strain, hits give high values; at 50.0 µM unless noted
Outline: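 Inhibition values come from growth of compound-treated mutant yeast normalised to vehicle-treated controls.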

[6] = NCI Yeast Anticancer Drug Screen. Data for the mlh1 rad18 strain (AID 175); conditions: S. cerevisiae mlh1 rad18 strain growth inhibition, hits give high values; at 50.0 µM unless noted
Outline: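 Vehicle-treated cultures served as the reference for growth inhibition in a yeast strain carrying DNA damage repair alterations exposed to each compound.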

Measured: growth inhibition

CCOC(=O)C(CC/C=C\c1ccccc1)N1CCC[C@H]1C(=O)OC (stereo partly specified)
inactive: [1] -7.9% | [2] -5% | [3] -11.9% | [4] 9.55% | [5] 2.75% | [6] -13.3%

Nc1sc(=S)[nH]c1-c1ccccc1
inactive: [1] 20.1% | [2] 10.7% | [3] -24.9% | [4] -30.8% | [5] -11% | [6] 11.1%

c1cc2c(cc1CSCc1c(CSCc3ccc4c(c3)OCO4)c(CSCc3ccc4c(c3)OCO4)c(CSCc3ccc4c(c3)OCO4)c(CSCc3ccc4c(c3)OCO4)c1CSCc1ccc3c(c1)OCO3)OCO2
inactive: [1] -0.95% | [2] -8.65% | [3] -1.4% | [4] -39% | [5] 2.55% | [6] 9.3%

CCCCN(CCCC)C(=O)c1cccc(C)c1
inactive: [1] 13.7% | [2] 8.1% | [3] 4.1% | [4] -16.4% | [5] 53.2% | [6] 14.1%

CCCCCCC(/C=N/NC(=O)CCCCCCCCC(=O)N/N=C/C(=C/c1ccccc1)CCCCCC)=C\c1ccccc1
inactive: [1] 11.4% | [2] 1.85% | [3] -5.95% | [4] -5.05% | [5] -1.45% | [6] 15.9%

O=C(O)Cc1ccc(O)cc1
inactive: [1] 6.25% | [2] -25.6% | [3] 8.6% | [4] 8.45% | [5] -11.7% | [6] 1.75%

OCC1OC(O)C(O)C(O)C1O (stereo unspecified)
inactive: [1] 5.05% and 8.6% | [2] 1.75% and 15.1% | [3] -0.95% and -5.85% | [4] -19.4% and 16.8% | [5] -4.1% and 2.1% | [6] 3.1% and 14.4%

CC(C)CC(=O)/C=C\c1ccco1
inactive: [1] -15.2% | [2] -33.5% | [3] 1.05% | [4] 1.3% | [5] -10.5% | [6] -7.45%

O=c1[nH]cnc2c1ccc1[nH]ncc12
inactive: [1] 9.45% | [2] 0.2% | [3] -3.35% | [4] -42.2% | [5] -1.05% | [6] 5.4%

O=C1OC(=O)C2C(Cl)C(Cl)C12 (stereo unspecified)
inactive: [1] -5.1% | [2] -7.2% | [3] 2.7% | [4] -37.6% | [5] -15.8% | [6] 3.4%

Cc1cccc(C)c1NC(=O)c1c(Cl)c(Cl)c(Cl)c(Cl)c1C(=O)O
inactive: [1] -25.9% | [2] 11.8% | [3] -15.7% | [4] -20% | [5] 4.55% | [6] -18.2%

COc1ccccc1NC(=O)C1=C(C)NC(C)=C(C(=O)Nc2ccccc2OC)C1c1ccc(C)cc1
inactive: [1] 12.7% | [2] -10.3% | [3] 3.75% | [4] 12.1% | [5] 12.3% | [6] -0.85%

Cc1ccc(O)c(Cl)c1C
inactive: [1] 6.4% | [2] -28.1% | [3] -6.7% | [4] 7.4% | [5] -26.3% | [6] 5.1%

CN(C)C1=CC(=S)NC(c2ccccc2)C1 (stereo unspecified)
inactive: [1] -2.35% | [2] -16.1% | [3] -3.7% | [4] -11.8% | [5] -15% | [6] -0.55%

CCCCSc1ncnc2nc[nH]c12
inactive: [1] -38% | [2] -15.4% | [3] -9.05% | [4] -21.4% | [5] -7.45% | [6] -15.7%

CCOC(=O)c1cc([N+](=O)[O-])cnc1C
inactive: [1] 5.8% | [2] 10% | [3] -1.7% | [4] 0.4% | [5] 8.45% | [6] 2.4%

CCCNC(=O)Oc1ccccc1C(=O)NCO
inactive: [1] -3.5% | [2] 0.4% | [3] -9.35% | [4] -14.1% | [5] 16.8% | [6] -6.4%

CCN(CC)c1ccc2cc(C(=O)Nc3ccccc3)c(=N)oc2c1
inactive: [1] 15.5% | [2] 5.45% | [3] 1.8% | [4] 13.7% | [5] -20.2% | [6] -39.1%

C[N+](C)(C)CC1CCC/C1=N\OC(=O)c1ccccc1 (stereo unspecified)
inactive: [1] -17.8% | [2] 1.85% | [3] 11.8% | [4] 12.8% | [5] 14.2% | [6] -2.7%

CN(C)c1ccc(/C=C2\C[N+](C)(C)C/C(=C\c3ccc(N(C)C)cc3)C2=O)cc1
inactive: [1] 6.9% | [2] 3.4% | [3] 9.35% | [4] -2.55% | [5] -3.45% | [6] 32.8%

CC1(C)CC(=O)C=C(NCc2ccccc2)C1
inactive: [1] -0.95% | [2] -2.6% | [3] -8.35% | [4] -24.9% | [5] -19.1% | [6] 11.2%

NC(=O)CCCCCCCCC(N)=O
inactive: [1] 10.7% | [2] 4.95% | [3] 9.65% | [4] -4.75% | [5] -1.4% | [6] 31.1%

O=Cc1ccc(C=O)o1
inactive: [1] 4.25% | [2] -1.8% | [3] 28.9% | [4] 6.3% | [5] -11.7% | [6] 14.2%

Cc1cc(=O)[nH]c(NN2C(Cl)C(=O)C2c2ccccc2O)n1 (stereo unspecified)
inactive: [1] 16.4% | [2] -31.5% | [3] 13.3% | [4] 2.95% | [5] -9.3% | [6] -13.8%

CC[N+]1(CC)CCOC(=O)C1
inactive: [1] -15.8% | [2] -2.6% | [3] -3.9% | [4] 22.9% | [5] -19.4% | [6] -26.9%

CC(=O)NC(C(=O)O)C(C)C (stereo unspecified)
inactive: [1] 6.4% | [2] -0.75% | [3] -4.55% | [4] -4.2% | [5] 0.85% | [6] 6.7%

CCO[C@@H]1OC(=O)[C@H]2C(c3ccccc3)=NO[C@@H]12
inactive: [1] -13.2% | [2] -22.4% | [3] -9.7% | [4] 7.55% | [5] 13.7% | [6] -4.15%

N#C/C(=C\c1cccc2ccccc12)c1ccc(Cl)cc1
inactive: [1] -11.8% | [2] -12.9% | [3] -6.65% | [4] -13.7% | [5] -2.6% | [6] -1.85%

O=C(O)C(c1ccccc1)N1C(=O)C(Cl)=C(Cl)C1=O (stereo unspecified)
inactive: [1] -0.1% | [2] -6.35% | [3] 1.4% | [4] -10.8% | [5] 1.15% | [6] 10.8%

Cc1ccc(C2OC3=C(Nc4ccc([N+](=O)[O-])cc4N3)C2=O)cc1 (stereo unspecified)
inactive: [1] 10.1% | [2] 7.75% | [3] 8.65% | [4] 12.8% | [5] -4.35% | [6] 3.25%

OCCCC(O)CCC(O)CCC(O)CCCO (stereo unspecified)
inactive: [1] -4% | [2] -20.1% | [3] 9.15% | [4] 9.5% | [5] -22.8% | [6] 5.15%

CCN(CC)CCn1c2cc3c(cc2c(=O)c2cccnc21)OCO3
inactive: [1] -18.1% | [2] -17.6% | [3] -29.4% | [4] 13.8% | [5] -34% | [6] 24.1%

O=C(O)CCNCCC(=O)O
inactive: [1] 8.45% | [2] -6.75% | [3] 3.6% | [4] -25.5% | [5] 5.05% | [6] 9.7%

CCCCC/C(C=O)=C\c1ccccc1
inactive: [1] 38.5% | [2] 15.8% | [3] 39.5% | [4] -12.2% | [5] 18% | [6] 38%

CCN(CC)CCn1c2ccccc2c(=O)c2c(OC)ccc(OC)c21
inactive: [1] 54.4% | [2] 8.05% | [3] 15.8% | [4] 16.6% | [5] 16.8% | [6] 50.9%

O=C(Nc1ccc(Cl)c(Cl)c1)Oc1cccc(NC(=S)Nc2ccccc2)c1
active: [2] 90.2% | [3] 93% | [4] 91.5% | [6] 94.7%
inactive: [1] 36.9% | [5] 69.8%

O=C(/C=C/c1ccccc1)c1ccccc1
inactive: [1] -1.8% and -29.8% | [2] 10.3% and -6.35% | [3] -8.65% and -18.8% | [4] -41% and -36.2% | [5] 21.7% and 1.7% | [6] 14.3% and -22.3%

NC(=O)N/N=C(/Cc1nc2ccc(C(=O)c3ccccc3)cc2[nH]c1=O)C(=O)Nc1ccc(C(F)(F)F)cc1[N+](=O)[O-]
inactive: [1] -7.85% | [2] 7.35% | [3] -7.85% | [4] 0.8% | [5] -33.6% | [6] 5.05%

N#CCCC(C#N)(CCC#N)C(N)=O
inactive: [1] 11.9% | [2] -18% | [3] -2.6% | [4] -49.6% | [5] 5.2% | [6] 1.55%

Cc1ccc(S(=O)(=O)OC2C(OCc3ccccc3)OC(CO)C2O)cc1 (stereo unspecified)
inactive: [1] -6% | [2] 6.65% | [3] -9.2% | [4] 15.3% | [5] -0.6% | [6] -9.15%

O=C(Nc1ccc(S(=O)(=O)c2ccc(F)cc2)cc1)OC1CCCCC1
inactive: [1] 35.9% | [2] 5.85% | [3] 38.9% | [4] 18.1% | [5] 4.4% | [6] 18.4%
